Here are results for 24 compounds from PubChem BioAssay AID720697 (Broad Institute, 2013).

SMILES strings stand for the structures. Potency and affinity values are given separately. Inconclusive results are not listed. Where a call stands in place of a potency, no number is given. A number with no mark means an inactive call. Active and inactive are the calls of the source.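 Rule for the calls: active = signal loss with fitted half-maximal concentration at or below twice the top valid tested dose in every test run; inconclusive = runs disagree, flat 30 to 70% signal loss, or poor fit; inactive = all runs flat, opposite direction, or potency beyond limit.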

This assay in a line: HEK293T cytotoxicity, dose response, cytotoxicity control for miR-122 modulator project, cell-based, inhibitor set, cherry-pick, set 2 (AID 720697). Particulars: HEK293T viability, CellTiter-Glo luminescence, 48 h; series mostly up to 26 µM.
On to `N#Cc1ccc(C(=O)Nc2ccc(N3CCN(C(=O)c4ccco4)CC3)cc2)c(F)c1`, for which the activity change, negative = cytotoxicity was -30.3% [at 6 µM]. As for `O=C(C1CC1)N(CCN(C(=O)C1CC1)c1ccccc1)c1ccccc1`, the call was inactive. Regarding `CCCC(=O)Nc1ccc2c(c1)C(=O)N(C)[C@H]1CC[C@@H](CC(=O)NCCN3CCCCC3)O[C@H]1CO2`, the result was inactive. `C[C@@H]1CN([C@@H](C)CO)C(=O)c2cccc(NS(C)(=O)=O)c2O[C@H]1CN(C)S(=O)(=O)c1ccc(Cl)cc1`: the result was inactive. On the same count and under the same terms, the same measure for `OC[C@H]1[C@@H](c2ccccc2)[C@H](CNCC2CCC2)N1CC1CC1`: “inactive”; for `O=C(NCCCN1CCCC1)c1ccc(CSCc2cccc(Cl)c2)o1`: “inactive”. `CCCNC(=O)C[C@@H]1CC[C@@H]2[C@H](COc3ccc(NC(=O)c4cc(F)cc(F)c4)cc3C(=O)N2C)O1`: the compound was called inactive. The same measure, in the same setting: the same measure for `CCNC(=O)C[C@H]1CC[C@H]2[C@@H](COc3ccc(NS(C)(=O)=O)cc3C(=O)N2C)O1`: “inactive”; for `COc1ccccc1NC(=O)N1CCCCN2[C@H](CO)[C@H](c3ccc(C#CC4CCCC4)cc3)[C@H]2C1`: “inactive”; for `Cc1ccccc1NC(=O)Nc1ccc2c(c1)C(=O)N(C)[C@H]1CC[C@@H](CC(=O)O)O[C@H]1CO2`: “inactive”.

As for `CNC(=O)C[C@H]1CC[C@H]2[C@@H](COc3ccc(NC(=O)C(C)C)cc3C(=O)N2C)O1`, the result was inactive. `COc1ccc(NC(=O)COC(=O)CCCc2c[nH]c3ccccc23)cc1`: the call was inactive. Still for that read-out and setting: the value for `CNC(=O)C[C@H]1CC[C@@H]2[C@H](COc3ccc(NS(=O)(=O)c4ccc(F)cc4)cc3C(=O)N2C)O1` was “inactive”. On the same count and under the same terms, the same measure for `CNC(=O)C[C@@H]1CC[C@H]2[C@@H](COc3ccc(NC(=O)c4ccc(C(F)(F)F)cc4)cc3C(=O)N2C)O1`: “inactive”; for `CNC(=O)C[C@H]1CC[C@@H]2[C@@H](COc3ccc(NC(=O)c4cccc(OC)c4)cc3C(=O)N2C)O1`: “inactive”; for `CN1C(=O)c2cc(NC(=O)c3cccc(F)c3)ccc2OC[C@H]2O[C@H](CC(=O)NC3CCC3)CC[C@H]21`: “inactive”. Regarding `C[C@@H]1CN([C@@H](C)CO)S(=O)(=O)c2ccc(/C=C/c3ccccc3)cc2O[C@@H]1CN(C)C(=O)c1cccnc1`, the compound was classed as inactive. As to `CCCNC(=O)N1[C@H](CO)[C@@H](c2ccccc2)[C@H]1CNC(=O)c1ccccc1`, the compound was classed as inactive. Regarding `CCCCNC(=O)Nc1nnc(-c2ccc(OCC)cc2)o1`, the result was inactive. `Cc1nn(C)cc1NC(=O)C[C@H]1CC[C@@H]2[C@H](COc3ccc(NC(=O)Nc4cccc(Cl)c4)cc3C(=O)N2C)O1`: the compound was called inactive.

As to `C[C@@H]1CN([C@@H](C)CO)S(=O)(=O)c2ccc(-c3ccccc3)cc2O[C@@H]1CN(C)C(=O)c1ccc2c(c1)OCO2`, the call was inactive. On the same count and under the same terms, the same measure for `CN1C(=O)c2cc(NC(=O)c3cccc(F)c3)ccc2OC[C@H]2O[C@H](CC(=O)O)CC[C@H]21`: “inactive”; for `CNC(=O)C[C@H]1CC[C@H]2[C@@H](COc3ccc(NC(=O)c4cccc(OC)c4)cc3C(=O)N2C)O1`: “inactive”; for `O=C(Nc1ccccc1F)N1C[C@H]2[C@@H](c3ccccc31)[C@@H](CO)N2C(=O)C1CC1`: “inactive”.
